According to PubChem BioAssay (EPA / NIEHS):
Activity calls are given as the source filed them. The calls were made as follows: active = hit-call score of the fitted dose curve at least 0.9, where 1 is the maximum; inconclusive = response in the unintended direction; inactive = score below 0.9.

Experiment: CPHEA_Stoker_NIS_Cytotoxicity: Cytotoxicity Assessment for CPHEA's Radioactive Iodide Uptake (RAIU) Assay for Sodium/Iodide Symporter (NIS) Inhibition, Stoker and Laws Labs (AID 2283897);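 as to AC50: active means loss of ATP signal versus DMSO meaning cytotoxicity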
Experimental: CPHEA_Stoker_NIS is a cell-based, single-readout assay that uses hNIS-HEK293T-EPA, a novel human kidney cell line expressing human NIS, with measurements taken at 2 hours after chemical dosing in a 96-well plate. This radioactive iodide uptake (RAIU) assay is used to identify inhibitors of NIS-mediated iodide uptake. A parallel cytoxicity assay (Cell Titer Glo, Promega) was also run in the same cell line.CPHEA_Stoker_NIS_Cytotoxicity is one of 2 assay components measured from the CPHEA_Stoker_NIS assay. It is designed to make measurements of atp content, a form of viability reporter, as detected with bioluminescence signals by Luciferase-coupled ATP quantitation technology.Data from the assay component CPHEA_Stoker_NIS_Cytotoxicity was analyzed at the endpoint, CPHEA_Stoker_NIS_Cytotoxicity, in the positive analysis fitting direction relative to DMSO as the negative control and baseline of activity. Using a type of viability reporter, measures of ATP content for loss-of-signal activity can be used to understand the viability. To generalize the intended target to other relatable targets, this assay endpoint is annotated to the cell cycle intended target family, where the subfamily is cytotoxicity.
hNIS-HEK293T-EPA cells were seeded with a MultiFlo FX dispenser (BioTek, Winooski, VT) into ScintiPlate-96 microplates (Perkin Elmer, Waltham, MA) at a density of 4.0x10^4 cells per well in 200uL growth media and incubated for 40 hours before experimentation. On day of the assay, carrier-free 125I (Perkin-Elmer, Waltham, MA; specific activity: 17.4Ci/mg) was diluted with Hanks' balanced salt solution (Sigma, St. Louis, MO) supplemented with 10mM HEPES (uptake buffer; pH 7.4) at 5uCi/mL (288pg 125I/mL uptake buffer; 2.30nM). The assay was initiated by washing cells twice with 200uL uptake buffer using a 96-well Tecan HydroSpeed plate washer (Tecan, Mannedorf, Switzerland). Uptake buffer (59.7uL) was then added back to each well. Chemical samples (350nL at 200X) were administered using the HDR tool as previously described to achieve a 1X chemical/0.5% final DMSO concentration with subsequent addition of 10uL of 125I dilution (final [125I]: 329pM; 2.88pg/well) for a final reaction volume of 70uL/well. Cells were incubated at room temperature for 2 hours and then washed twice with 200uL ice cold uptake buffer. All uptake buffer was aspirated from wells, plates were sealed, and read on a MicroBeta2 plate reader (Perkin Elmer, Waltham, MA) using a detection protocol to measure CPM corresponding to intracellular 125I concentration. Each chemical concentration (0.001, 0.01, 0.1, 1.0, 10, and 100uM) was assayed in triplicate with three independent biological replicate plates (3 sequential cell passages). Additionally, a concentration response of NaClO4 (0.001, 0.01, 0.1, 1.0, 10, and 100uM) served as a positive control inhibition curve on each RAIU assay plate. DMSO control wells were assayed on each plate as a measure of maximum iodide uptake for normalization and determination of intra- and inter-assay variation. (Toxicol In Vitro, 2017, 40:66-78).

| Structure (SMILES) | outcome | AC50 |
| --- | --- | --- |
| CCCCc1ccc(O)cc1 | inactive |  |
| CCCCC(CC)COP(=O)(Oc1ccccc1)Oc1ccccc1 (stereo not drawn) | inactive |  |
| CCC(C)(C)c1ccc(O)cc1 | inactive |  |
| CCOP(=S)(OCC)SCSCC | inactive |  |
| c1ccc2c(c1)sc1ccccc12 | inactive |  |
| CCOP(=S)(Oc1ccc([N+](=O)[O-])cc1)c1ccccc1 (stereo not drawn) | inactive |  |
| O=NN1CCCC1 | inactive |  |
| ClC1=C(Cl)C2(Cl)C3C(Cl)C(Cl)CC3C1(Cl)C2(Cl)Cl (stereo not drawn) |  | 9.92 µM (active) |
| O=[N+]([O-])c1ccc(Cl)c(Cl)c1 | inactive |  |
| CC(C)(C)N(NC(=O)c1ccc(Cl)cc1)C(=O)c1ccccc1 | inactive |  |
| O=S1(=O)OCC2C(CO1)C1(Cl)C(Cl)=C(Cl)C2(Cl)C1(Cl)Cl (stereo not drawn) | inactive |  |
| CO/N=C(/C(=O)OC)c1ccccc1COc1ccccc1C | inactive |  |
| O=c1ssc(Cl)c1Cl |  | 80.9 µM (active) |
